Measured values: PubChem BioAssay (NCATS)
Records with an inconclusive call do not appear. Active and inactive are the calls of the source. Calls follow the shape of the dose curve; as a rule, active = well fitted inhibition curve with a large enough effect; inconclusive = small, poorly fitted or top-dose-only effect; inactive = flat fitted curve, though single readings scatter.
% is scaled to controls: 0 for no effect and ±100 for the full control effect; potency is read from the fitted curve at half-maximal effect.

These compounds were tested against Calcium and integrin-binding protein 1 (Homo sapiens) (UniProt Q99828) (assay: Primary qHTS for Identification of Calcium Integrin Binding Protein 1 (CIB1) Competitor (AID 1508620;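 as to activity change, negative = inhibition: GST tagged CIB1 binding a fluorescein labelled alphaIIb integrin peptide tracer; top concentration of the series differs between compounds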)). Conditions: CIB1-GST / FITC-alphaIIb peptide fluorescence polarization; series mostly up to 57.7 µM; activity change, negative = inhibition: at the top concentration.
Sequence of Calcium and integrin-binding protein 1 (Homo sapiens) (Q99828 whole entry, looked up): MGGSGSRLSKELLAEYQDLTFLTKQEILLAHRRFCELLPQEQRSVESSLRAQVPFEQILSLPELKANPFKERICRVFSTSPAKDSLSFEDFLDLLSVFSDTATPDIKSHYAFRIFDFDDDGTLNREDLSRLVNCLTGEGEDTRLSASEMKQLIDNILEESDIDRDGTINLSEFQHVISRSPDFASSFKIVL
In short: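 Fluorescence polarization competition: CIB1-GST (1 uM final) preincubated with compound 15 min at room temperature, then FITC-labeled alphaIIb peptide (100 nM final) added for another 15 min. Polarization read at Ex 480/Em 540.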
`COC[C@H](NC(=O)c1cnc(C)s1)C(=O)N[C@@H](COC)C(=O)N[C@@H](Cc1ccccc1)C(=O)[C@@]1(C)CO1` was tested, and the “activity change, negative = inhibition” value was 1.21% (inactive).
With `CN(N=O)C(=O)N[C@H]1C(O)OC(CO)[C@@H](O)[C@H]1O` (some centres undefined) the “activity change, negative = inhibition” value was 1.37% (inactive).
With `CC(=O)N[C@@H]1[C@H](O[C@@H]2c3ccc(c(Cl)c3)Oc3cc4cc(c3O[C@H]3O[C@H](CO)[C@@H](O)[C@H](O)[C@H]3NC(=O)CCCCCCCC(C)C)Oc3ccc(cc3Cl)C[C@H]3NC(=O)[C@H](N)c5ccc(O)c(c5)Oc5cc(O)cc(c5)[C@H](NC3=O)C(=O)N[C@H]4C(=O)N[C@H]3C(=O)N[C@@H]2C(=O)N[C@@H](C(=O)O)c2cc(O)cc(O[C@H]4O[C@H](CO)[C@@H](O)[C@H](O)[C@H]4O)c2-c2cc3ccc2O)O[C@H](CO)[C@@H](O)[C@@H]1O` the “activity change, negative = inhibition” value was 2.8% (inactive).
With `NS(=O)(=O)OC[C@@H]1C[C@@H](n2ccc3c(N[C@H]4CCc5ccccc54)ncnc32)C[C@H]1O` the “activity change, negative = inhibition” value was 1.59% (inactive).
In the case of `C=C1C(=CC=C2CCC[C@]3(C)[C@@H]([C@H](C)CCCC(C)(C)O)CC[C@@H]23)C[C@@H](O)C[C@@H]1O`, the “activity change, negative = inhibition” value is reported as -5.07% (inactive).
For `CCCCCCCCCCCC(CC1OC(=O)C1CCCCCC)OC(=O)C(CC(C)C)NC=O` (centres undefined), the “activity change, negative = inhibition” value was -3.21% (inactive).
In the case of `C=CC(=O)N1CCc2ccc(-n3c(=O)ccc4cnc5ccc(-c6cnn(C)c6)cc5c43)cc21`, the “activity change, negative = inhibition” value is reported as -1.74% (inactive).
In the case of `CC(C)N(CC[C@H](c1ccccc1)c1cc(CO)ccc1O)C(C)C`, the “activity change, negative = inhibition” value is reported as -0.618% (inactive).
In the case of `CCNC(=O)Nc1ccc(-c2nc3c(c(N4CCOC[C@H]4C)n2)CCN(C2COC2)C3)cc1`, the “activity change, negative = inhibition” value is reported as -4.08% (inactive).
`NC(=O)Nc1sc(-c2ccc(F)cc2)cc1C(N)=O` was tested, and the “activity change, negative = inhibition” value was -1.1% (inactive).
`NC(=O)c1ncn([C@@H]2O[C@H](CO)[C@@H](O)[C@@H]2O)c1N` was tested, and the “activity change, negative = inhibition” value was 1.92% (inactive).
For `NC1=N[C@H]2[C@H](CS[C@H]2CCCCC(=O)O)N1`, the “activity change, negative = inhibition” value was -5.65% [at 30.2 µM] (inactive).
`O=C(O)C=Cc1ccc(Cn2ccnc2)cc1` was tested, and the “activity change, negative = inhibition” value was -8.82% (inactive).
For `CC1(C)[C@H](O[C@H]2O[C@H](C(=O)O)[C@@H](O)[C@H](O)[C@H]2O[C@@H]2O[C@H](C(=O)O)[C@@H](O)[C@H](O)[C@H]2O)CC[C@@]2(C)[C@H]1CC[C@]1(C)[C@H]2C(=O)C=C2[C@H]3C[C@@](C)(C(=O)O)CC[C@]3(C)CC[C@]21C`, the “activity change, negative = inhibition” value was 0.44% (inactive).
For `Cc1cc(C(=O)NOCCO)c(Nc2ccc(I)cc2F)n(C)c1=O`, the “activity change, negative = inhibition” value was 3.7% (inactive).
In the case of `CNC(=O)Nc1ccc(-c2nc(N3CC4CCC(C3)O4)c3cnn(C4CCC5(CC4)OCCO5)c3n2)cc1`, the “activity change, negative = inhibition” value is reported as -0.247% (inactive).
`CC(C)c1cnn2c(NCc3ccccc3)cc(NCCCCCCN)nc12` was tested, and the “activity change, negative = inhibition” value was -3.31% (inactive).
For `COc1cc(C[C@@H](CO)[C@H](CO)Cc2ccc(O)c(OC)c2)ccc1O`, the “activity change, negative = inhibition” value was -1.7% (inactive).
For `C=CC(=O)Nc1cccc(Nc2nc(NC3CCC(N(C)C)CC3)nc3c2ncn3C(C)C)c1` (centres undefined), the “activity change, negative = inhibition” value was 0.949% (inactive).
In the case of `OCCN1C[C@H](O)[C@@H](O)[C@H](O)[C@@H]1CO`, the “activity change, negative = inhibition” value is reported as 2.02% (inactive).
With `COC1=C(OC)C(=O)C(CC=C(C)CCC=C(C)CCC=C(C)CCC=C(C)CCC=C(C)CCC=C(C)CCC=C(C)CCC=C(C)CCC=C(C)CCC=C(C)C)=C(C)C1=O` the “activity change, negative = inhibition” value was 6.68% (inactive).
`COc1cc(OC)c(C=CS(=O)(=O)Cc2ccc(OC)c(NCC(=O)O)c2)c(OC)c1` was tested, and the “activity change, negative = inhibition” value was 2.3% (inactive).
With `O=C(Nc1nnc(-c2ccco2)o1)c1cc(-c2ccccc2)nc2ccccc12` the “activity change, negative = inhibition” value was -10.8% (inactive).
In the case of `CN(C)c1ccc2cc(C(=O)N[C@@H](CCCN=C(N)CCl)C(=O)NCc3ccccc3)ccc2c1`, the “activity change, negative = inhibition” value is reported as -16.4% (inactive).
With `C[C@H](NC(=O)Cc1cc(F)cc(F)c1)C(=O)N[C@H](C(=O)OC(C)(C)C)c1ccccc1` the “activity change, negative = inhibition” value was -2.5% (inactive).
With `CCS(=O)(=O)Nc1ccc2[nH]c(O)c(C(=Nc3ccc(CN4CCCCC4)cc3)c3ccccc3)c2c1` the “activity change, negative = inhibition” value was -0.865% (inactive).
`C=C(C)[C@@H]1CC[C@]2(C)CC[C@]3(C)[C@H](CC[C@@H]4[C@@]5(C)CC[C@H](O)C(C)(C)[C@H]5CC[C@]43C)[C@@H]12` was tested, and the “activity change, negative = inhibition” value was 0.733% (inactive).
For `CC(C)(C)[N+]([O-])=Cc1ccc(S(=O)(=O)O)cc1S(=O)(=O)O`, the “activity change, negative = inhibition” value was -0.903% (inactive).
`O=C(c1ccc(F)cc1)N1CCC[C@H](c2nc(-c3ccc(F)cc3)no2)C1` was tested, and the “activity change, negative = inhibition” value was -0.499% (inactive).
`COc1cc(C(=O)NC2CCN(C)CC2)ccc1Nc1ncc2c(n1)N(C1CCCC1)CCC(=O)N2C(C)C` was tested, and the “activity change, negative = inhibition” value was -5.69% (inactive).
`O=C(C=CC=Cc1ccc2c(c1)OCO2)N1CCCCC1` was tested, and the “activity change, negative = inhibition” value was 1.07% (inactive).
With `COC(=O)C=CC(=O)OC` the “activity change, negative = inhibition” value was 0.244% (inactive).
For `O=C1NC(=O)[C@@H](c2cn3c4c(cccc24)CCC3)[C@H]1c1c[nH]c2ccccc12`, the “activity change, negative = inhibition” value was -8.33% (inactive).
With `CCc1ccc(C(=O)Nc2cc(CN3CCN(C)CC3)cc(C(F)(F)F)c2)cc1C#Cc1cnc2ccnn2c1` the Potency was “inactive”.
For `CNC(=O)c1cccc(-c2ccc3c(N4CCOC[C@H]4C)nc(N4CCOC[C@H]4C)nc3n2)c1`, the “activity change, negative = inhibition” value was 0.173% (inactive).
For `CC(=O)[C@]1(O)Cc2c(O)c3c(c(O)c2[C@@H](O[C@H]2C[C@H](N)[C@@H](O)[C@H](C)O2)C1)C(=O)c1ccccc1C3=O`, the Potency was 24.1 µM (active).
In the case of `CC(=O)OC[C@@H]1O[C@@H](n2ccc(=O)[nH]c2=O)[C@H](OC(C)=O)[C@H]1OC(C)=O`, the “activity change, negative = inhibition” value is reported as -3.46% (inactive).
In the case of `O=C(O)CCCCCC(=O)NN=C1CCCC1`, the Potency is reported as “inactive”.
In the case of `Cn1cc(-c2ccc3ncc(Cc4ccc5ncccc5c4)n3n2)cn1`, the Potency is reported as “inactive”.
